Results published in ChEMBL document CHEMBL2218924, “A broad activity screen in support of a chemogenomic map for kinase signalling research and drug discovery” (Biochem J, 2013).

What follows are compounds tested against Tyrosine-protein kinase Lck (Homo sapiens) (UniProt P06239). Conditions: at 10 µM.
Chain of Tyrosine-protein kinase Lck (Homo sapiens) (P06239 2-509 limits assumed): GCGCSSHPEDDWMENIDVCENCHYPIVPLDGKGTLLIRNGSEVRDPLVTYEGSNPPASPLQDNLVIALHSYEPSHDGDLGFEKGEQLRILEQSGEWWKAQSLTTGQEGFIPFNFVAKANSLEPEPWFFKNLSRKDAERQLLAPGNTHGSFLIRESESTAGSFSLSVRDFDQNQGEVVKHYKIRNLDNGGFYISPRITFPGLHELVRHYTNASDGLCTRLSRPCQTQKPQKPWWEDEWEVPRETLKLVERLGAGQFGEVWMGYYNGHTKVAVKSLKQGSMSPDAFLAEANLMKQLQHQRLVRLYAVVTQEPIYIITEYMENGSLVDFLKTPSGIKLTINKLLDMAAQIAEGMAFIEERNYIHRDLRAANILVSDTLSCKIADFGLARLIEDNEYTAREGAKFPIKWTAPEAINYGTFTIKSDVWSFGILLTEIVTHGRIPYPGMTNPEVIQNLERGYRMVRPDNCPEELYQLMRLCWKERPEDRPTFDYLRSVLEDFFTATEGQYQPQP

Compared with `Oc1ccc(-c2nc(-c3ccc(F)cc3)c(-c3ccncc3)[nH]2)cc1`, `NC(=O)c1ccc2[nH]c(-c3ccc(Oc4ccc(Cl)cc4)cc3)nc2c1` is higher in residual activity: 26% for the first, 102% for the second.

First: O=C1NC(=O)c2cc(Nc3ccc(F)cc3)c(Nc3ccc(F)cc3)cc21
Second: COc1cc2ncnc(Nc3ccc(NC(=O)c4ccccc4)cc3)c2cc1OC
The residual activity of the first is higher: 44% for the first, 9% for the second.

First: CN(C)c1ccc(/C=C2\C(=O)Nc3ccccc32)cc1
Second: CO[C@@H]1[C@H](N(C)C(=O)c2ccccc2)C[C@H]2O[C@]1(C)n1c3ccccc3c3c4c(c5c6ccccc6n2c5c31)C(=O)NC4
The residual activity of the first is higher: 71% for the first, 6% for the second.

Going from `Nc1nc(Nc2ccc(S(N)(=O)=O)cc2)nn1C(=S)Nc1c(F)cccc1F` to `Nc1cccc(-c2cc3c(Oc4cccc(O)c4)ncnc3[nH]2)c1`, the residual activity falls from 18% to 0%.

First: CC[n+]1c(/C=C/N(C)c2ccccc2)n(-c2ccccc2)c2ccc(-c3nc4ccccc4s3)cc21
Second: Nc1ccc2ncnc(NCCc3ccc(Oc4ccccc4)cc3)c2c1
The residual activity of the first is higher: 65% for the first, 20% for the second.

Going from `COc1cc2ncnc(Nc3ccc(O)c(Br)c3)c2cc1OC` to `Cc1cccc(-c2[nH]c(C(C)(C)C)nc2-c2ccc3c(c2)OCO3)n1`, the residual activity rises from 10% to 92%.

Compared with `Cc1cncc2cccc(S(=O)(=O)N3CCCN(C(=O)CN)C[C@H]3C)c12`, `Ic1cccc(CSc2nnc(-c3ccncc3)o2)c1` is higher in residual activity: 78% for the first, 87% for the second.

Each compound was assayed against Tyrosine-protein kinase Lyn (Homo sapiens) (UniProt P07948). Conditions: at 1 µM.
Chain of Tyrosine-protein kinase Lyn (Homo sapiens) (P07948 2-512 limits assumed): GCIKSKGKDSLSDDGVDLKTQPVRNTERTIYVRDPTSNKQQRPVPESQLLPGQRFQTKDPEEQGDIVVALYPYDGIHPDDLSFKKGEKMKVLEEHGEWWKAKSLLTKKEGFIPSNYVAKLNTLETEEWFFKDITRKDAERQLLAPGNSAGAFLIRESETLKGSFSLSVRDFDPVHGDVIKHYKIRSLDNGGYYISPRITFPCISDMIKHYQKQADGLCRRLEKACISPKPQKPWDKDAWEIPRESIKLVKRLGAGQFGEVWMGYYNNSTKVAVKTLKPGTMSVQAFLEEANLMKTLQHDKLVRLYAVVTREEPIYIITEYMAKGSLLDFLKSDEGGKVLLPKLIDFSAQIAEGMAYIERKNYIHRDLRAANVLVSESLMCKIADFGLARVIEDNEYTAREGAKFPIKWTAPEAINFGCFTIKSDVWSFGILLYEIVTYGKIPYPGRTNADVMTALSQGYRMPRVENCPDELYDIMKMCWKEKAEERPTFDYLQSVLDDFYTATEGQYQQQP

Going from `COc1cc2ncnc(Nc3ccc(Oc4ccccc4)cc3)c2cc1OC` to `COc1cc2ncnc(Nc3ccc(NC(=O)c4ccccc4)cc3)c2cc1OC`, the residual activity rises from 1% to 32%.

Compared with `Oc1c2ccccc2c2c3c(cccc13)N=N2`, `Cn1nc2c3c(cccc31)C(=O)c1ccccc1-2` is higher in residual activity: 70% for the first, 89% for the second.

Going from `Cc1nc2cc3nc(-c4cccs4)cnc3cc2n1C` to `Cc1cc(Nc2nc(-c3ccccc3)nc3ccccc23)n[nH]1`, the residual activity falls from 91% to 9%.

Compared with `CO[C@H]1[C@@H](OC)C[C@H](C)[C@@H](OC)C2=CC(=O)C=C(NC(=O)/C(C)=C/C=C/[C@H](OC)[C@@H](OC(N)=O)/C(C)=C/[C@@H]1C)C2=O`, `CO[C@@H]1[C@H](N(C)C(=O)c2ccccc2)C[C@H]2O[C@]1(C)n1c3ccccc3c3c4c(c5c6ccccc6n2c5c31)C(=O)NC4` is lower in residual activity: 85% for the first, 6% for the second.

Compared with `COc1ccc(CNc2nc(N(CCO)CCO)nc3c2ncn3C(C)C)cc1`, `COc1ccc(S(=O)(=O)N(CCO)c2ccccc2CN(C)C/C=C/c2ccc(Cl)cc2)cc1` is higher in residual activity: 74% for the first, 97% for the second.

First: O=C1Nc2ccc(Br)cc2/C1=C\c1cc2c([nH]1)CCCC2
Second: CN(C)c1ccc(/C=C2\C(=O)Nc3ccccc32)cc1
The residual activity of the first is lower: 21% for the first, 86% for the second.

Going from `O=[N+]([O-])c1ccc(-c2nc(-c3ccc(F)cc3)c(-c3ccncc3)[nH]2)cc1` to `Oc1ccc(-c2nc(-c3ccc(F)cc3)c(-c3ccncc3)[nH]2)cc1`, the residual activity falls from 75% to 66%.

Compared with `c1ccc(-c2n[nH]c3c2oc2ccccc23)cc1`, `O=C1Nc2ccccc2/C1=C1/Nc2ccccc2/C1=N\OCCC(O)CO` (stereo not drawn) is lower in residual activity: 68% for the first, 4% for the second.

Compared with `CCN(CC)C(=O)c1ccc(Nc2nc(OCC3CCCCC3)c3nc[nH]c3n2)cc1`, `O=C(Nc1cccc(Nc2nccc(Nc3cccc(C(F)(F)F)c3)n2)c1)C1CC1` is higher in residual activity: 20% for the first, 41% for the second.

First: N#CCCc1ccc2c(c1)-c1[nH]c3ccc([N+](=O)[O-])cc3c1CC(=O)N2
Second: CN(C)CCCn1cc(C2=C(c3c[nH]c4ccccc34)C(=O)NC2=O)c2ccccc21
The residual activity of the first is lower: 5% for the first, 79% for the second.

Compared with `C[C@@H](N)[C@H]1CC[C@H](C(=O)Nc2ccncc2)CC1`, `CC(=O)c1ccc(N2CCOCC2)cc1O` is higher in residual activity: 99% for the first, 105% for the second.

Compared with `O=c1c2ccccc2[nH]c(=S)n1CCN1CCC(=C(c2ccc(F)cc2)c2ccc(F)cc2)CC1`, `O=C1NC(=O)c2cc(Nc3ccc(F)cc3)c(Nc3ccc(F)cc3)cc21` is lower in residual activity: 83% for the first, 35% for the second.

Going from `NC(=O)c1ccc2[nH]c(-c3ccc(Oc4ccc(Cl)cc4)cc3)nc2c1` to `Nc1ccc2ncnc(NCCc3ccc(Oc4ccccc4)cc3)c2c1`, the residual activity falls from 91% to 24%.

Going from `Nc1nc(Nc2ccc(S(N)(=O)=O)cc2)nn1C(=S)Nc1c(F)cccc1F` to `Nc1cccc(-c2cc3c(Oc4cccc(O)c4)ncnc3[nH]2)c1`, the residual activity falls from 6% to 2%.

Going from `CC[n+]1c(/C=C/N(C)c2ccccc2)n(-c2ccccc2)c2ccc(-c3nc4ccccc4s3)cc21` to `Cc1cccc(-c2[nH]c(C(C)(C)C)nc2-c2ccc3c(c2)OCO3)n1`, the residual activity rises from 73% to 91%.

Going from `COc1cc2ncnc(Nc3ccc(O)c(Br)c3)c2cc1OC` to `Ic1cccc(CSc2nnc(-c3ccncc3)o2)c1`, the residual activity rises from 7% to 63%.

First: N#CC(C#N)=C(N)/C(C#N)=C/c1ccc(O)cc1
Second: Cc1cncc2cccc(S(=O)(=O)N3CCCN(C(=O)CN)C[C@H]3C)c12
The residual activity of the first is higher: 93% for the first, 82% for the second.

What follows are compounds tested against Tyrosine-protein kinase Lyn (Homo sapiens) (UniProt P07948). Conditions: at 10 µM.

First: COc1cc2ncnc(Nc3ccc(Oc4ccccc4)cc3)c2cc1OC
Second: COc1cc2ncnc(Nc3ccc(NC(=O)c4ccccc4)cc3)c2cc1OC
The residual activity of the first is lower: 1% for the first, 6% for the second.

Going from `Oc1c2ccccc2c2c3c(cccc13)N=N2` to `Cn1nc2c3c(cccc31)C(=O)c1ccccc1-2`, the residual activity rises from 30% to 50%.

First: Cc1nc2cc3nc(-c4cccs4)cnc3cc2n1C
Second: Cc1cc(Nc2nc(-c3ccccc3)nc3ccccc23)n[nH]1
The residual activity of the first is higher: 32% for the first, 4% for the second.

First: CO[C@H]1[C@@H](OC)C[C@H](C)[C@@H](OC)C2=CC(=O)C=C(NC(=O)/C(C)=C/C=C/[C@H](OC)[C@@H](OC(N)=O)/C(C)=C/[C@@H]1C)C2=O
Second: CO[C@@H]1[C@H](N(C)C(=O)c2ccccc2)C[C@H]2O[C@]1(C)n1c3ccccc3c3c4c(c5c6ccccc6n2c5c31)C(=O)NC4
The residual activity of the first is higher: 57% for the first, 2% for the second.

Going from `COc1ccc(CNc2nc(N(CCO)CCO)nc3c2ncn3C(C)C)cc1` to `COc1ccc(S(=O)(=O)N(CCO)c2ccccc2CN(C)C/C=C/c2ccc(Cl)cc2)cc1`, the residual activity falls from 78% to 65%.

First: O=C1Nc2ccc(Br)cc2/C1=C\c1cc2c([nH]1)CCCC2
Second: CN(C)c1ccc(/C=C2\C(=O)Nc3ccccc32)cc1
The residual activity of the first is lower: 22% for the first, 63% for the second.

Going from `O=[N+]([O-])c1ccc(-c2nc(-c3ccc(F)cc3)c(-c3ccncc3)[nH]2)cc1` to `Oc1ccc(-c2nc(-c3ccc(F)cc3)c(-c3ccncc3)[nH]2)cc1`, the residual activity falls from 23% to 11%.

Compared with `c1ccc(-c2n[nH]c3c2oc2ccccc23)cc1`, `O=C1Nc2ccccc2/C1=C1/Nc2ccccc2/C1=N\OCCC(O)CO` (stereo not drawn) is lower in residual activity: 30% for the first, -1% for the second.

First: N#Cc1cnc2cnc(NCc3cccnc3)cc2c1Nc1ccc(F)c(Cl)c1
Second: Nc1cccc(-c2cc3c(Oc4cccc(O)c4)ncnc3[nH]2)c1
The residual activity of the first is higher: 1% for the first, -1% for the second.

Going from `CCN(CC)C(=O)c1ccc(Nc2nc(OCC3CCCCC3)c3nc[nH]c3n2)cc1` to `O=C(Nc1cccc(Nc2nccc(Nc3cccc(C(F)(F)F)c3)n2)c1)C1CC1`, the residual activity rises from 1% to 6%.

First: N#CCCc1ccc2c(c1)-c1[nH]c3ccc([N+](=O)[O-])cc3c1CC(=O)N2
Second: CN(C)CCCn1cc(C2=C(c3c[nH]c4ccccc34)C(=O)NC2=O)c2ccccc21
The residual activity of the first is lower: 0% for the first, 22% for the second.

Compared with `C[C@@H](N)[C@H]1CC[C@H](C(=O)Nc2ccncc2)CC1`, `CC(=O)c1ccc(N2CCOCC2)cc1O` is lower in residual activity: 100% for the first, 98% for the second.

First: O=c1c2ccccc2[nH]c(=S)n1CCN1CCC(=C(c2ccc(F)cc2)c2ccc(F)cc2)CC1
Second: O=C1NC(=O)c2cc(Nc3ccc(F)cc3)c(Nc3ccc(F)cc3)cc21
The residual activity of the first is higher: 46% for the first, 7% for the second.

Going from `NC(=O)c1ccc2[nH]c(-c3ccc(Oc4ccc(Cl)cc4)cc3)nc2c1` to `Nc1ccc2ncnc(NCCc3ccc(Oc4ccccc4)cc3)c2c1`, the residual activity falls from 88% to 11%.

First: Nc1nc(Nc2ccc(S(N)(=O)=O)cc2)nn1C(=S)Nc1c(F)cccc1F
Second: COc1cc2ncnc(Nc3ccc(O)c(Br)c3)c2cc1OC
The residual activity of the first is higher: 1% for the first, -2% for the second.

First: CC[n+]1c(/C=C/N(C)c2ccccc2)n(-c2ccccc2)c2ccc(-c3nc4ccccc4s3)cc21
Second: Cc1cccc(-c2[nH]c(C(C)(C)C)nc2-c2ccc3c(c2)OCO3)n1
The residual activity of the first is lower: 73% for the first, 76% for the second.

Going from `N#CC(C#N)=C(N)/C(C#N)=C/c1ccc(O)cc1` to `Ic1cccc(CSc2nnc(-c3ccncc3)o2)c1`, the residual activity falls from 70% to 47%.

`Cc1cncc2cccc(S(=O)(=O)N3CCCN(C(=O)CN)C[C@H]3C)c12` was tested, and the residual activity was 46%.
